We go through four molecules from PubChem BioAssay (NCATS).

Inconclusive results are not listed. Unmarked numbers belong to inactive results. Calls of active or inactive are those of the source. Calls follow the shape of the dose curve; as a rule, active = well fitted cell-killing curve with a large enough effect; inconclusive = small, poorly fitted or top-dose-only effect, or effect the other way; inactive = no such curve, though single readings can be large or run the other way.
Potency is read from the fitted curve at half-maximal effect.

The nature of the assay: Viability qHTS for spleen associated tyrosine kinase inhibitor (SYKi) drug resistant MV4-11 cells (AID 1963824). Also: nearly all actives have a fitted effect of over 35% in size. The note with it: SYKi-resistant MV4-11 viability, CellTiter-Glo, 72 h; series mostly up to 45 µM; viability, % of control: at the top concentration. Put shortly: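 SYK inhibitor-resistant MV4-11 AML cells, 500 per well, added to predispensed compounds and incubated 72 hr at 37 C, 5% CO2. Viability measured by CellTiter-Glo luminescence after 10 min at room temperature.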
Background: qHTS replaces the single test concentration by a dilution series.
For `CCC(C)CNCC(=O)N1CCc2sccc2C1COc1cccc(C)c1` (centres undefined), the Potency is 9.2 µM (active). The same measure, in the same setting: the result for `COc1cc(C(=O)NC2CCN(C)CC2)c(F)cc1Nc1ncc2c(n1)N(C1CCCC1)CC(F)(F)C(=O)N2C` reads 0.0092 µM (active). On to `C/C=C1\[C@H](O[C@@H]2O[C@H](CO)[C@@H](O)[C@H](O)[C@H]2O)OC=C(C(=O)OC)[C@H]1CC(=O)OC`, for which the “viability, % of control” value is 63.8% [at 17.3 µM].

For `C=C(C)[C@@H](C)[C@H]1O[C@]23C[C@]4(CO2)C(CCC2[C@@]5(C)CC[C@H](O[C@@H]6OC[C@H](O)[C@H](O[C@@H]7O[C@H](CO)[C@@H](O)[C@H](O)[C@H]7O)[C@H]6O[C@@H]6O[C@@H](CO)[C@H](O)[C@H]6O)C(C)(C)C5CC[C@]24C)C3[C@@](C)(O)[C@@H]1OC(C)=O` (some centres undefined), the viability, % of control is 92.6% [at 9.25 µM].
